Source: ChEMBL document CHEMBL3988442, “University of Dundee, Small-Polar-MMV Screening Library” (2021)
Hit rate of the full screen: of about 48,000 compounds, about 13,000 (27%) showed an effect of 50% or more. Some of the results follow.

What follows are molecules tested on Wolbachia pipientis (assay: Anti-Wolbachia Cell-Based Screen). Settings: 5 µM.
Format: functional
Parameters: scale not given: in the data most compounds retested in dose-response had high values

Compound | Percent Effect
CC(C)N(C)CCCNC(=O)c1cnc(-c2ccccc2)nc1 | -3.501%
CC(C)c1cc(C(=O)N2C[C@H]3CC[C@@H]2CN(Cc2cccnc2)C3)no1 | 0.5633%
O=C1NCC(C(=O)Nc2ncc(Cc3ccccc3)s2)N1 (centres undefined) | 107.9%
CCOc1cc(C)c(-c2cc(N)[nH]n2)cc1OCC | 103.8%
O=C(CCS(=O)(=O)C1CCCC1)N1CCC(O)(C(F)(F)F)C1 (centres undefined) | -5.456%
CC(C)CN1CC2(CCN(C(=O)C3CSC(C)(C)C(=O)N3)CC2)CC1=O (centres undefined) | -2.858%
NC(=O)C1CCN(C(=O)Cc2ccc(Cl)c(Cl)c2)CC1 | -1.39%
CNC(=O)[C@@]12CCC3(CCN(C(=O)COC)CC3)[C@@H]1CN(S(C)(=O)=O)C2 | 102.3%
COCCN(C)CC(=O)N1C[C@@H](C)[C@](O)(C(C)C)C1 | 89.33%
Fc1ccc(OCc2nnc([C@H]3CCN(Cc4ccccn4)C3)o2)cc1 | 11.6%
COc1ccc(CSCC(O)CO)c(Cl)c1 (centres undefined) | -5.402%
N#CC(NC(=O)CS(=O)(=O)C1CCCC1)c1ccc(F)cc1F (centres undefined) | 10.46%
COC(=O)C(c1cc(F)ccc1F)N(C)C(=O)c1cccnc1O (centres undefined) | 1.784%
O=C(NC1CC1)c1cc(NC(=O)N2CCCC2)ccc1Cl | -51.77%
CCC1=N[C@@]2(CC[C@@H]3CN(C(=O)NCC(C)C)C[C@@H]32)C(=O)N1CC(C)C | -11.82%
O=S1(=O)CCC(n2nc(COc3ccccc3)nc2-c2cnccn2)C1 (centres undefined) | -50.17%
CCn1cc2c(n1)CN(Cc1ccc(F)cc1)CC2COCC1CC1.O=C(O)C(F)(F)F (centres undefined) | -4.171%
Cc1nn(C)c(N(C)C)c1CNC1CCc2cc(F)ccc21.Cl (centres undefined) | 58.09%
Cc1nc(C(=O)N2CCOC(Cc3ccc(F)cc3)C2)co1 (centres undefined) | 139%
COCCN1CCN(C(=O)C(c2cccc(F)c2)N(C)C)CC1 (centres undefined) | -2.953%
O=C(O)C(F)(F)F.O=C([C@H]1COC[C@H]2CN(C3CCCC3)C[C@H]21)N1CCCCO1 | -5.445%
CC(C)(C)OC(=O)N1CCC(NC2CCS(=O)(=O)C2)CC1 (centres undefined) | -18.26%
Cc1nnc(NC(=O)NCc2ccc(N3CCC(C)CC3)nc2)s1 | 109.6%
CC(C)(CNC(=O)c1ccco1)CNC(=O)c1ccco1 | -33.3%
CCN1CC[C@@]2(C(=O)N3CCOCC3)CCN(S(=O)(=O)CC)CC[C@@H]12.O=C(O)C(F)(F)F | -35.9%

Compound | Percent Effect
Cc1cc(-n2cncn2)ccc1C(=O)Nc1ccc(N2CCCC2)cn1 | -10.21%
O=C(Nc1cnc(C2CC2)nc1)N1CCCC1 | -9.25%
CNC(=O)c1ccc(C(=O)N2CCCC2c2cnn(C)c2)cn1 (centres undefined) | 5.729%
O=c1c2cccc(C(F)(F)F)c2ncn1C1CCNC1 (centres undefined) | -5.057%
CC(C)NC(=O)N1CCN(S(=O)(=O)C2CC2)CC2(CNC(=O)C2)C1 (centres undefined) | 10.45%
CCN1CCOCC12CCN(C(=O)C1CCCC1)CC2.O=C(O)C(F)(F)F | 72.95%
CC(C(=O)NCCCN1CCCCCC1=O)n1cncn1 (centres undefined) | -4.192%
CC(=O)N(C)c1nc(CN2CCCC2Cn2nc(C)cc2C)cs1 (centres undefined) | 89.05%
CCC(CC)CN(C)Cc1nc(-c2ccccc2NS(C)(=O)=O)oc1C | -3.021%
CN(Cc1ccc(F)cc1)C(=O)CN1CCOC(Cn2cncn2)C1 (centres undefined) | -5.304%
CCN(CC)S(=O)(=O)c1ccc(C(F)(F)F)cc1C#N | -8.635%
CC(C)NC(=O)N1CCC2(CC1)CC[C@@]1(C(=O)N(C)C)CN(C)C[C@@H]21 | -18.22%
O=C(Cc1nc(-c2ccncc2)n[nH]1)N1CCOCC1 | 104.3%
Cl.NCC(=O)N1CCCC1c1nccnc1Nc1ncccn1 (centres undefined) | 117.8%
CC(C)CC(=O)N1CC(=O)N(CCc2ccccc2)CC(O)C1 (centres undefined) | 118.7%
Cc1cc(C)c(CNC(=O)N2CCCC2c2cccc(F)c2)c(=O)[nH]1 (centres undefined) | 115.9%
O=C1Nc2ccccc2NC12CCN(Cc1nnc(C3CC3)o1)CC2 | 10.49%
CC1=C[C@@H](CC#N)[C@H](C(C)C)C[C@H]1CC(=O)N1CCN(CCO)CC1 | 2.953%
CCCS(=O)(=O)NCC(C)c1ccc(F)c(F)c1 (centres undefined) | -6.211%
COc1c(CNCc2cccc(CN(C)C)c2)c(C)nn1C.Cl | -1.675%
O=C(c1cccnc1)N1CCOCC2(CCN(c3ncccn3)C2)C1 (centres undefined) | 104.1%
COCCN1C[C@H]2CCN(C(C)=O)CC[C@H]2S1(=O)=O | -12.61%
CN(C)CCN1CCC2(CCCN(C(=O)C3CCC3)C2)CC1.O=C(O)C(F)(F)F.O=C(O)C(F)(F)F | -7.862%
O=C(O)C(F)(F)F.O=C([C@H]1CC[C@@H]2[C@@H](CCN2C2CCOCC2)O1)N1CCOCC1 | 111.7%
